# From the supplement of paper PMC9446081
# ± gives the standard deviation of the averaged measurements.
# Assays:
# Assay in all cases: relative enzymatic activity vs untreated control (fraction); higher = less inhibition
# Details in all cases: 100 µM; incubation time: 2 h at 37 C
# [1] = tested on: DNA gyrase
# Description: (§1)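 In vitro enzymatic inhibition assays (ProFoldin kits) for 12 purified essential E. coli enzymes or complexes, each treated with 218 active antibacterial compounds at 100 µM for 2 h at 37°C. Read-outs were fluorescence or absorbance (phosphate detection, dye binding), converted to activity via standard curves and expressed relative to untreated DMSO controls.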
# [2] = target: DNA helicase (UniProt P0ACB1)
# Chain of DNA helicase (P0ACB1 whole entry): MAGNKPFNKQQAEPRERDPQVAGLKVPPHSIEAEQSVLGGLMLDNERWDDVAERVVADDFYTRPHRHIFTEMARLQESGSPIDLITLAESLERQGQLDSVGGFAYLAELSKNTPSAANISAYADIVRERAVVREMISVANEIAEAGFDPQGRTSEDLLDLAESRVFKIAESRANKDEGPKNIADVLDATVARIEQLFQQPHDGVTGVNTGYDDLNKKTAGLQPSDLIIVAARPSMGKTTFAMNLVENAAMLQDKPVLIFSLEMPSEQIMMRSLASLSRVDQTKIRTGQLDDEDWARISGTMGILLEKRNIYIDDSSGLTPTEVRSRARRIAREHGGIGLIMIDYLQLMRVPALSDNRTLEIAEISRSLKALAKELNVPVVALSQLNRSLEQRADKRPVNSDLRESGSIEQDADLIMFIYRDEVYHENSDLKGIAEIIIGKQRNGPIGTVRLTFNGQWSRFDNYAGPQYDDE
# Description: as §1
# [3] = target: DNA ligase (UniProt B1XA82)
# Chain of DNA ligase (B1XA82 whole entry): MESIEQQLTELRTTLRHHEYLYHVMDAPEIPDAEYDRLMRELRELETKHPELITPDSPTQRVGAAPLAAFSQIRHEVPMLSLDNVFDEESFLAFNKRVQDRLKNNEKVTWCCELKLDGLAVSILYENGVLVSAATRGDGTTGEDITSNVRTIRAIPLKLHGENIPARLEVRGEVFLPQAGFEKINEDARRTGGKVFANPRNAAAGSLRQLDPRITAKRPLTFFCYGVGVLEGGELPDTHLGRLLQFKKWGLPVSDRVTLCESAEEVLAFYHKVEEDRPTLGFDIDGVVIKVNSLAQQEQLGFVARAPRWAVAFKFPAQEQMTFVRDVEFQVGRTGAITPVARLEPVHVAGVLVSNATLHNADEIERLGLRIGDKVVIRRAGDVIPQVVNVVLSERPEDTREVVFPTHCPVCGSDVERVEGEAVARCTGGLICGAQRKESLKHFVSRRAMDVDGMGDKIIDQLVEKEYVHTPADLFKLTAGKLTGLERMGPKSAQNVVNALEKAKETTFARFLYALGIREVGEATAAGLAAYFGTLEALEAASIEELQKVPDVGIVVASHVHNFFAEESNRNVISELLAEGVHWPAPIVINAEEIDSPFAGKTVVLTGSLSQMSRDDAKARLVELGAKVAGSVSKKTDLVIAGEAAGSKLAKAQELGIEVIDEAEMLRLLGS
# Description: as §1
# [4] = target: DNA polymerase (UniProt P10443)
# Chain of DNA polymerase (P10443 whole entry): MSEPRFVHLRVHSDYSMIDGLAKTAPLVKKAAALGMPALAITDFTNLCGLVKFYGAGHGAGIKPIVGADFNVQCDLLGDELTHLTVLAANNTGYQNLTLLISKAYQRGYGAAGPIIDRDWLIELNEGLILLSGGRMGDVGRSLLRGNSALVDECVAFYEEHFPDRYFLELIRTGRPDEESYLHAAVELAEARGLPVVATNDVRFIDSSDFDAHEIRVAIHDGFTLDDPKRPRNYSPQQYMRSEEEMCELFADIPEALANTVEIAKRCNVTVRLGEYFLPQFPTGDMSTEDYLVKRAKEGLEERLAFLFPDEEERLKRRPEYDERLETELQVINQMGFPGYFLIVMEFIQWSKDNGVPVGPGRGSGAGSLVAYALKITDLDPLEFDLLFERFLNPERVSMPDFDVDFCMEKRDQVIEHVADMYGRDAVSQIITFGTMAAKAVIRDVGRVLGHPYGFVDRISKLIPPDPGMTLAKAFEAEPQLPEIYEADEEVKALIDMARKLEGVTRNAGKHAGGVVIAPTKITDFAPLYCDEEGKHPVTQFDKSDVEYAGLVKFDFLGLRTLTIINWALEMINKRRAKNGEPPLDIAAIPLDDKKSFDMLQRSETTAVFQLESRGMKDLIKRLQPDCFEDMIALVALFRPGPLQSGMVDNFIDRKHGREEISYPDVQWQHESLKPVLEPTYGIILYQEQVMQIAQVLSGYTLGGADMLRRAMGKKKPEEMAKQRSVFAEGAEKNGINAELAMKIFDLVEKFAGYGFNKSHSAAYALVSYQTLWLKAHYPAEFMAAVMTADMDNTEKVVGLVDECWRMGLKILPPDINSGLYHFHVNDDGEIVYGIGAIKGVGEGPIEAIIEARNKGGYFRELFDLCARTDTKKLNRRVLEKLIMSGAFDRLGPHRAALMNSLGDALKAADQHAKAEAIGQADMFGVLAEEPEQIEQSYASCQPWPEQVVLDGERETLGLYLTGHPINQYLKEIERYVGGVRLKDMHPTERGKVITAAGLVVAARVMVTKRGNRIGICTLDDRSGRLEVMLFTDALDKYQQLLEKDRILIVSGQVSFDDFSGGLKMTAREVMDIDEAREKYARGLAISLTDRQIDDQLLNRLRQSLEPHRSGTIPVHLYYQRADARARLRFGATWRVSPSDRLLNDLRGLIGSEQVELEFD
# Description: as §1
# [5] = target: DNA primase (UniProt P0ABS7)
# Chain of DNA primase (P0ABS7 whole entry): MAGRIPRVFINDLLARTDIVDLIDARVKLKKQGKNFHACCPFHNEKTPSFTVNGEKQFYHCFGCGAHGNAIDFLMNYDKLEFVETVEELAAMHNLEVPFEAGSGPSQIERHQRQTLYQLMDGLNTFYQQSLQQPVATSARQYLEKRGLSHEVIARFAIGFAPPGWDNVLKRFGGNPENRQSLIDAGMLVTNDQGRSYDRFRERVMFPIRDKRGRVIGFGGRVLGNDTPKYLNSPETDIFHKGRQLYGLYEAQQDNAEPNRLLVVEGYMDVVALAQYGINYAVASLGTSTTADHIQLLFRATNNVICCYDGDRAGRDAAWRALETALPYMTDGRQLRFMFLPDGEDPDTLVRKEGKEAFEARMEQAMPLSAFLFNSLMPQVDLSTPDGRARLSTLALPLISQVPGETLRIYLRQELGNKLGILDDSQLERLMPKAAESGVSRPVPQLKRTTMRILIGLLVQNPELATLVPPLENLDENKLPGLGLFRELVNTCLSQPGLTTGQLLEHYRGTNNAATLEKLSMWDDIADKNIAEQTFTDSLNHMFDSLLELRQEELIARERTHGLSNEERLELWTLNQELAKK
# Description: as §1
# [6] = target: GlmU (UniProt A7ZTU1)
# Chain of GlmU (A7ZTU1 whole entry, looked up): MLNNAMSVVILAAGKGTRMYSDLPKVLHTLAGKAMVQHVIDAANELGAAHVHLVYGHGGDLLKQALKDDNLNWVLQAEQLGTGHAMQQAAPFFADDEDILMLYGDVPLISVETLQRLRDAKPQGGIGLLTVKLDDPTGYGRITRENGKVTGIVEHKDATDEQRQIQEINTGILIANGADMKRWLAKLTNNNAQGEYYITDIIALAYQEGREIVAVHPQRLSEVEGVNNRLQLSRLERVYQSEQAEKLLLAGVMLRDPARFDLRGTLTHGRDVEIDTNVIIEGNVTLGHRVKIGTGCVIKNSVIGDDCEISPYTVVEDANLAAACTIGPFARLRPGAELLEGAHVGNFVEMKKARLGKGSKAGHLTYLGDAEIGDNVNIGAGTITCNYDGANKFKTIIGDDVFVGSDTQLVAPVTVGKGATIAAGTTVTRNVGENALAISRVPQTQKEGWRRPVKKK
# Description: as §1
# [7] = target: Guanlyate kinase (UniProt Q0TBG1)
# Chain of Guanlyate kinase (Q0TBG1 whole entry): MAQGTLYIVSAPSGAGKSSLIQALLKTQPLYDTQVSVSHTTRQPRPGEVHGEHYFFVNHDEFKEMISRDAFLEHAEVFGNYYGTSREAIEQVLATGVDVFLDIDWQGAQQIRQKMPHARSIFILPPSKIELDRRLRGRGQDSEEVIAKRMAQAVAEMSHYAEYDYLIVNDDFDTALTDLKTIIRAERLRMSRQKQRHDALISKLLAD
# Description: as §1
# [8] = target: MurA (UniProt Q3YX52)
# Chain of MurA (Q3YX52 whole entry): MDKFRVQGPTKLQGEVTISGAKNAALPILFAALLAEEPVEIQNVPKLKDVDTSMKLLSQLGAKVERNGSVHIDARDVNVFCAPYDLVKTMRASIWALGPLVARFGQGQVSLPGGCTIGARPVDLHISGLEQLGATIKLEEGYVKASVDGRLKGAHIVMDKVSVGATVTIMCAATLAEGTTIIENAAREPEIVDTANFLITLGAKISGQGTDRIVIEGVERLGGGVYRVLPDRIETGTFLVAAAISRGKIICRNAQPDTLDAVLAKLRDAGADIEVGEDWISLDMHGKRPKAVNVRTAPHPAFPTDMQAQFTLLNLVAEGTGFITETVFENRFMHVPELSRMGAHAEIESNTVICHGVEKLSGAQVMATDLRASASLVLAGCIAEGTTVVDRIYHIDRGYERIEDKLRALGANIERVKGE
# Description: as §1
# [9] = target: MurC (UniProt C4ZRI6)
# Chain of MurC (C4ZRI6 whole entry, looked up): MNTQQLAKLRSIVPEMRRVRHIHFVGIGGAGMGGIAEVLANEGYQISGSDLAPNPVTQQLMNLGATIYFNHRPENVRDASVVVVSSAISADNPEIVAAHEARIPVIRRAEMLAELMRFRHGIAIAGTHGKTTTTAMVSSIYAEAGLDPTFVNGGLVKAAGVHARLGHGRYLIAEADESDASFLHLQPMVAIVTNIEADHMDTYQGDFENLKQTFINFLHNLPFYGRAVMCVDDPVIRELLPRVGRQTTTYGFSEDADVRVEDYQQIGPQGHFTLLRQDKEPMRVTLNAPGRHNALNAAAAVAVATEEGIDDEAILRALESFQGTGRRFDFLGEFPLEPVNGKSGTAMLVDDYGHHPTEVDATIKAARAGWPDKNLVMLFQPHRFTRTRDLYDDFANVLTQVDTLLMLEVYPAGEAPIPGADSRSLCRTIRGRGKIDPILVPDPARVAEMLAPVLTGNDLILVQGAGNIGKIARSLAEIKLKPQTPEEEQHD
# Description: as §1
# [10] = target: T1, MurD (UniProt P14900)
# T1 sequence (whole entry): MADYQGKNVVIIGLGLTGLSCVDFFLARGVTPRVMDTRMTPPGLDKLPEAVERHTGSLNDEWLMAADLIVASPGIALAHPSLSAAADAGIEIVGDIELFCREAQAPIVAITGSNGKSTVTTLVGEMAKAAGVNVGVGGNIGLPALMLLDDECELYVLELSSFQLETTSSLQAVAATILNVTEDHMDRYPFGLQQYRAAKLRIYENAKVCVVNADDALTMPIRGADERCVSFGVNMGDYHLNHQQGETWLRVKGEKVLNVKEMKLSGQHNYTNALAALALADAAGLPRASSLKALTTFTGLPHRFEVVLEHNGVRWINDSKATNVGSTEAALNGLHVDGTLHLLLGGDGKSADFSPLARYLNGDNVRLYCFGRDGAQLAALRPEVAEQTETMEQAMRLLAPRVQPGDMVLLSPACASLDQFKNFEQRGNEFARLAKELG
# Description: as §1
# [11] = target: T2, MurF (UniProt P11880)
# T2 sequence (whole entry): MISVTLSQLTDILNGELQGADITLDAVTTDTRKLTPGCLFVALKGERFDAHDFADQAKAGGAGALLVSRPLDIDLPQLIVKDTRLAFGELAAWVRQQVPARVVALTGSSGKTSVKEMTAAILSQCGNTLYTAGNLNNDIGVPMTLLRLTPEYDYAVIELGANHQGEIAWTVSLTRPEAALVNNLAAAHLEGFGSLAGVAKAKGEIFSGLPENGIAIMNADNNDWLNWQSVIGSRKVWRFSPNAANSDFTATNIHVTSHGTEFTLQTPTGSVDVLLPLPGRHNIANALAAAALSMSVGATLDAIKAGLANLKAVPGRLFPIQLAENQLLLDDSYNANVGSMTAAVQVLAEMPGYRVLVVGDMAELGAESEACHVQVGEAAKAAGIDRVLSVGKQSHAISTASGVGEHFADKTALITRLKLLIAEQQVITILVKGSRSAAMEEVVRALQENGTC
# Description: as §1
# [12] = tested on: RNA polymerase
# Description: as §1
Compound,relative enzymatic activity [1],relative enzymatic activity [2],relative enzymatic activity [3],relative enzymatic activity [4],relative enzymatic activity [5],relative enzymatic activity [6],relative enzymatic activity [7],relative enzymatic activity [8],relative enzymatic activity [9],relative enzymatic activity [10],relative enzymatic activity [11],relative enzymatic activity [12]
NCC[C@H](O)C(=O)N[C@@H]1C[C@H](N)[C@@H](O[C@H]2O[C@H](CN)[C@@H](O)[C@H](O)[C@H]2O)[C@H](O)[C@H]1O[C@H]1O[C@H](CO)[C@@H](O)[C@H](N)[C@H]1O,0.228 ± 0.0032,0.0994 ± 0.0019,0.871 ± 0.16,0.863 ± 0.26,0.508 ± 0.14,0.9473 ± 0.0079,0.438 ± 0.056,0.326 ± 0.1,1.05 ± 0.11,0.608 ± 0.42,0.979 ± 0.24,0.699 ± 0.083
Cl.O=C1CC2(CCCC2)CC(=O)N1CCCCN1CCN(c2ncccn2)CC1,0.812 ± 0.33,0.485 ± 0.034,0.999 ± 0.1,1.05 ± 0.045,0.81 ± 0.029,1.03 ± 0.042,1 ± 0.013,0.865 ± 0.1,1.073 ± 0.0016,0.609 ± 0.44,0.97 ± 0.21,0.83 ± 0.039
CON=C(C(=O)NC1C(=O)N2C(C(=O)[O-])=C(CSc3nc(=O)c([O-])nn3C)CSC12)c1csc(N)n1.O.O.O.[Na+].[Na+] (configuration not stated),0.7 ± 0.45,0.48 ± 0.015,1.29 ± 0.4,1.13 ± 0.23,0.69 ± 0.18,0.996 ± 0.014,0.914 ± 0.065,0.124 ± 0.03,1.041 ± 0.0071,0.583 ± 0.4,0.955 ± 0.21,0.843 ± 0.073
O=C([O-])C1=C(CSc2nnnn2CS(=O)(=O)[O-])CSC2C(NC(=O)C(O)c3ccccc3)C(=O)N12.[Na+].[Na+] (configuration not stated),0.964 ± 0.12,0.74 ± 0.14,1.26 ± 0.45,1.24 ± 0.4,0.753 ± 0.0084,1.1 ± 0.034,0.879 ± 0.012,0.1 ± 0.034,1.25 ± 0.052,0.217 ± 0.2,1.03 ± 0.24,0.815 ± 0.068
CN(C)c1ccc(O)c2c1C[C@H]1C[C@H]3[C@H](N(C)C)C(=O)C(C(N)=O)=C(O)[C@@]3(O)C(=O)[C@H]1C2=O,0.655 ± 0.27,0.659 ± 0.38,0.8389 ± 0.0033,0.961 ± 0.2,0.669 ± 0.027,0.995 ± 0.035,0.701 ± 0.069,0.0752 ± 0.015,–,0.623 ± 0.42,0.96 ± 0.18,0.304 ± 0.052
CCn1cc(C(=O)O)c(=O)c2cnc(N3CCNCC3)nc21,0.262 ± 0.12,0.533 ± 0.057,0.92 ± 0.084,1.16 ± 0.2,0.876 ± 0.015,0.94 ± 0.024,0.891 ± 0.16,0.865 ± 0.047,–,0.583 ± 0.38,1.136 ± 0.011,0.83 ± 0.027
Nc1nc(C(=CCC(=O)O)C(=O)NC2C(=O)N3C(C(=O)O)=CCSC23)cs1 (configuration not stated),0.16 ± 0.14,0.257 ± 0.0059,1.1 ± 0.24,0.742 ± 0.27,0.682 ± 0.082,0.934 ± 0.01,0.901 ± 0.03,0.0583 ± 0.02,–,0.575 ± 0.39,0.958 ± 0.24,0.292 ± 0.037
CC(O)C1C(=O)N2C(C(=O)O)=C(SC3CNC(C(=O)N(C)C)C3)C(C)C12 (configuration not stated),0.734 ± 0.42,0.994 ± 0.1,1.45 ± 0.021,1.26 ± 0.3,0.719 ± 0.22,1.04 ± 0.19,0.973 ± 0.11,0.501 ± 0.29,–,0.487 ± 0.33,0.584 ± 0.82,1.09 ± 0.28
CN(C)C1C(O)=C(C(N)=O)C(=O)C2(O)C(O)=C3C(=O)c4c(O)ccc(Cl)c4C(O)C3CC12.Cl (configuration not stated),0.59 ± 0.38,0.359 ± 0.13,1.03 ± 0.047,1.16 ± 0.26,0.64 ± 0.12,1.005 ± 0.0054,0.874 ± 0.1,0.133 ± 0.045,–,0.593 ± 0.41,0.937 ± 0.17,0.804 ± 0.072
CC[C@H]1OC(=O)[C@H](C)[C@@H](O[C@H]2C[C@@](C)(OC)[C@@H](O)[C@H](C)O2)[C@H](C)[C@@H](O[C@@H]2O[C@H](C)C[C@H](N(C)C)[C@H]2O)[C@](C)(O)C[C@@H](C)CN(C)[C@H](C)[C@@H](O)[C@]1(C)O,0.608 ± 0.34,0.527 ± 0.072,0.871 ± 0.086,1.04 ± 0.12,0.836 ± 0.027,0.99 ± 0.031,0.865 ± 0.079,0.746 ± 0.079,–,0.58 ± 0.37,0.95 ± 0.23,0.897 ± 0.19
O=c1[nH]cc(F)c(=O)[nH]1,0.73 ± 0.39,0.568 ± 0.12,0.9871 ± 0.0093,0.593 ± 0.47,0.852 ± 0.023,0.981 ± 0.051,0.86 ± 0.071,0.673 ± 0.18,–,0.572 ± 0.36,0.972 ± 0.2,0.688 ± 0.065
C=CC1=C(C(=O)O)N2C(=O)C(NC(=O)C(=NO)c3csc(N)n3)C2SC1 (configuration not stated),0.393 ± 0.35,0.553 ± 0.15,1.19 ± 0.35,1.06 ± 0.12,0.8619 ± 0.0016,0.976 ± 0.068,0.917 ± 0.087,0.127 ± 0.04,–,0.596 ± 0.39,0.968 ± 0.27,0.768 ± 0.033
CC1(C)S[C@@H]2[C@H](NC(=O)[C@H](NC(=O)N3CCNC3=O)c3ccccc3)C(=O)N2[C@H]1C(=O)O,0.794 ± 0.35,0.76 ± 0.44,0.934 ± 0.038,1.06 ± 0.04,0.864 ± 0.024,0.998 ± 0.033,0.935 ± 0.03,0.579 ± 0.11,–,0.583 ± 0.4,0.954 ± 0.23,0.869 ± 0.089
CC(N)O.Cc1cc(CC(C)CC(C)(C)C)n(O)c(=O)c1 (configuration not stated),0.964 ± 0.11,0.621 ± 0.26,1.17 ± 0.13,1.16 ± 0.23,0.719 ± 0.22,1.095 ± 0.0024,0.963 ± 0.12,0.844 ± 0.05,–,0.636 ± 0.43,0.592 ± 0.82,0.884 ± 0.076
CO[C@@]12[C@@H]3N[C@@H]3CN1C1=C(C(=O)C(N)=C(C)C1=O)[C@@H]2COC(N)=O,1.25 ± 0.4,0.689 ± 0.37,0.844 ± 0.031,1.17 ± 0.19,0.837 ± 0.014,0.979 ± 0.0078,0.861 ± 0.01,0.431 ± 0.072,–,0.615 ± 0.42,0.942 ± 0.24,0.82 ± 0.035
NCC1OC(OC2C(N)CC(N)C(OC3OC(CO)C(O)C(N)C3O)C2O)C(N)C(O)C1O.O=S(=O)(O)O (configuration not stated),0.685 ± 0.063,0.381 ± 0.53,0.834 ± 0.15,0.924 ± 0.43,0.539 ± 0.052,0.956 ± 0.069,0.589 ± 0.046,0.257 ± 0.04,–,0.647 ± 0.44,0.958 ± 0.17,0.537 ± 0.016
CN1CCN(c2c(F)cc3c(=O)c(C(=O)O)cn(CCF)c3c2F)CC1,0.024 ± 0.034,0.746 ± 0.23,1.37 ± 0.041,1.28 ± 0.3,0.722 ± 0.21,1.16 ± 0.2,0.94 ± 0.085,0.748 ± 0.029,–,0.591 ± 0.39,0.984 ± 0.22,1.05 ± 0.31
O=C(O)c1c(O)c2c([nH]c1=O)CCCC2,0.374 ± 0.066,0.479 ± 0.056,1.18 ± 0.34,1.08 ± 0.16,0.752 ± 0.029,0.975 ± 0.042,0.874 ± 0.041,0.769 ± 0.13,–,0.611 ± 0.39,0.899 ± 0.18,0.636 ± 0.18
